Compound activity (PubChem BioAssay)
Compounds with a hit are over-represented: about 11% of the library has one in this group of screens.
HEK293 tox – HEK 293 cell cytotoxicity; HEK 293 viability, ATP luminescence (CellTiter-Glo), 48-72 h; Potency, µM (doses to about 115 µM), hits mostly inhibitors; hit rate 6.6% among 94,000; further: nearly all actives have a fitted effect of over 60% in size
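HEK 293 cells seeded at 250 cells/well were exposed to compound for 48 or 72 hr at 37 degree Celsius. Viability taken as ATP content by CellTiter-Glo luminescence.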
NPR1 antag – antagonists of human natriuretic peptide receptor Npr1 | HEK293 hNpr1 GloSensor cGMP, ANP-stimulated luminescence | AID 1347048 | P16066 | hit rate 1.6% among 76,000 | Potency, µM (titrated, usually from 46.3 µM), most hits filed as inhibitors; calls by dose curve; further: nearly all actives have a fitted effect of over 60% in size
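HEK293 cells stably expressing human Npr1 and cGMP GloSensor pGS-40F, loaded 2 h with 2% GloSensor reagent, given compound 30 min at room temperature. Luminescence read before and 20 min after 0.1 nM hNppA.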
NIH3T3 tox – kills NIH 3T3 cells | Potency, µM (top dose mostly 96.7 µM), hits mostly inhibitors | NIH 3T3 viability, CellTiter-Glo ATP luminescence, 48-72 h | hit rate 4.3% among 94,000; further: nearly all actives have a fitted effect of over 55% in size
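Cytotoxicity is measured as loss of cellular ATP: NIH 3T3 cells (400/well) are exposed to compound for 48 or 72 hr at 37 °C, then CellTiter-Glo luminescence is imaged after 10 min at room temperature.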
FLuc inh – inhibitors of firefly (Photinus pyralis) luciferase; hit rate 2.5% among 76,000; purified P. pyralis luciferase, luminescence, biochemical; AID 1347043; Potency, µM (top dose mostly 115 µM), most hits filed as inhibitors; further: nearly all actives have a fitted effect of over 65% in size
Target sequence (P08659 whole entry, looked up): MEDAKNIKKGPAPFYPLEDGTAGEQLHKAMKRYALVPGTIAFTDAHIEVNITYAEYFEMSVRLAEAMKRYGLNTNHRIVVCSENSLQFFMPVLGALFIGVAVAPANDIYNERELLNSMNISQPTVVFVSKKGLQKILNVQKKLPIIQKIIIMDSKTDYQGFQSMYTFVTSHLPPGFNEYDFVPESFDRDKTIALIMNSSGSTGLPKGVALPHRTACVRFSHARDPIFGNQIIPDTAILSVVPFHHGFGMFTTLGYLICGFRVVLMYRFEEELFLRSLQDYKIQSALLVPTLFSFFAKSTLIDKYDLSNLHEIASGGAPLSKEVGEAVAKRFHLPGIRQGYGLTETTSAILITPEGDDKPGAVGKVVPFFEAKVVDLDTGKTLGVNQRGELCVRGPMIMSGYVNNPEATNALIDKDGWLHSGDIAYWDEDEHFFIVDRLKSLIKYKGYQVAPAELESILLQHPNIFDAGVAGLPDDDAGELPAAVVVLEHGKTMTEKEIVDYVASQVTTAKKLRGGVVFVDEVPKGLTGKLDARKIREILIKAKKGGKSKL
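Cell-free enzyme assay, 10nM P. pyralis luciferase, luciferin and ATP each at 10uM. Inhibition profiled over a 6-point titration, read as luminescence.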
Numbers stand for hits; – = inactive; ? = inconclusive; · = no result shown; ! = not confirmed by another sample. Unless noted, the call rests on the fitted dose curve; in most records, active means well fitted curve in the direction sought with a large enough effect; inconclusive means small, poorly fitted or top-dose-only effect, or another doubt; inactive means no such curve, though single readings can be large; an effect the other way counts as inactive or inconclusive.

SMILES | HEK293 tox | NPR1 antag | NIH3T3 tox | FLuc inh
COc1ccc(NC(=O)C2(Cc3cccnc3)CCCCC(=O)N2)c(OC)c1 (centres undefined) | – | · | ? | ·
O=C(c1ccc(Cl)nc1)N1CCN(C(=O)c2nc3cccnc3n(C3CCCC3)c2=O)CC1 | – | · | – | ·
Cc1ccccc1N1CCN(C(=O)c2cc3n(n2)CC(c2ccc(Cl)cc2)OC3)CC1 (centres undefined) | ? | ? | ? | –
CC1(C(=O)NCCN2CCOCC2)CCCc2cnc(NCc3ccccc3)nc21 (centres undefined) | – | – | ? | –
Cc1cccc(-c2cccc(CN3CCC(NC(=O)Nc4ccc(Cl)cc4)CC3)c2)c1 | 6.3µM | · | 11µM | ·
Cc1c(-c2ccccc2)[nH]c2c(CNC(=O)c3ccc(=O)n(C)n3)cc(Cl)cc12 | 28µM | 11µM | ? | ?
CCC(C(=O)NC1CCN(c2cc(-c3ccc(OC)cc3)[nH]n2)CC1)c1ccccc1 (centres undefined) | ? | – | ? | –
CCN(Cc1ccncc1)C(=O)[C@@H]1CCCN(Cc2ccccc2)[C@@H]1COC | – | · | – | ·
COc1ccccc1-c1cccc(CN2CCCC(C(=O)NC3CCCC3)C2)c1 (centres undefined) | 35µM! | · | 35µM! | ·
O=C(c1ccc(Cl)s1)N1CCC(N(C(=O)C2CC2)C2CCOCC2)CC1 | – | – | – | –
CN(C)c1cccc(C(=O)N2CCN(c3cc(-c4ccc(Cl)cc4)[nH]n3)CC2)c1 | ? | – | ? | 28µM
CC(Cn1cncn1)Nc1ccc(-c2nc(Cc3ccc(F)cc3)no2)cn1 (centres undefined) | ? | – | – | –
COc1ccc(-c2cn3c(n2)CO[C@@H](CNC(=O)C2CCCC2)C3)cc1 | – | – | – | 28µM
O=C(C1CCCC1)N1CCC(C(=O)N2CCCC(c3nc4ncccc4[nH]3)C2)CC1 (centres undefined) | – | · | – | ·
Cn1nc(-c2cccc(F)c2)c(N2CCCCC2)c1NC(=O)c1ccccc1F | 40µM | · | 40µM | ·
CC1=C[C@@H](CNC(=O)CCCC(=O)O)[C@H](C(C)C)C[C@H]1Cc1nc2c(C)cccc2[nH]1 | – | – | – | –
COC(=O)[C@@H]1Cc2c([nH]c3ccccc23)[C@H]2C[C@@H](NCCc3cnc[nH]3)C[C@@H](c3cccc(Cl)c3)N21 | 28.2µM | – | ? | –
COc1ccc(C(=O)NC2CCN(c3cc(-c4ccccc4)[nH]n3)CC2)c(OC)c1 | 79µM | – | ? | –
Cc1csc(CNC(=O)C2CCCN(C3CCN(Cc4cccnc4)CC3)C2)n1 (centres undefined) | – | – | – | –
c1ccc(-c2cc3c(cn2)CN(Cc2c[nH]c4ccccc24)CCN3)cc1 | 45µM | – | ? | ?
CCOc1ccccc1C(=O)NC1CCCN(c2cc(-c3ccc(Cl)cc3)[nH]n2)C1 (centres undefined) | 20µM | – | 16µM | ?
COc1cccc(-c2ccc(C(=O)NCCNC(=O)c3ccc4c(c3)OCO4)cc2)c1 | 79.4µM | · | – | ·
CCN1c2cc(C(=O)NCc3ccc(OC)cc3)ccc2C(=O)N2CCCCC21 (centres undefined) | ? | – | ? | –
Cc1cc(CNC(=O)c2cc(-c3ccccc3)cc3c2OCCN3C)no1 | 100µM | – | ? | –
O=C(O)CCn1ncc2cc(OCC3CCN(C(=O)Cc4ccccc4)CC3)ccc21 | – | – | ? | –
SMILES | HEK293 tox | NPR1 antag | NIH3T3 tox | FLuc inh
COc1cccc(C2CCN(Cc3cn(-c4ccccc4)nn3)C2)c1OC (centres undefined) | 79µM | – | ? | –
O=C(Cn1cccc1-c1nc(-c2ccccc2)no1)NCCCc1ccccc1 | 45µM | – | – | –
CC1=C[C@@H](CN2CCN(c3ncccn3)CC2)[C@H](C(C)C)C[C@H]1Cc1nnc(-c2cncn2C)o1 | 35.5µM | – | ? | –
Fc1ccc(NC(=S)N[C@H]2CO[C@H]3[C@@H]2OC[C@@H]3n2nnnc2Oc2ccc(-n3cncn3)cc2)cc1 | ? | ? | ? | –
Fc1cccc(-c2cnc([C@@H]3COCCN3Cc3ccc(Cl)cc3)[nH]2)c1 | 79.4µM | ? | ? | –
COc1ccc(Nc2ccnc(N3CCC(NC(=O)c4cccc(Cl)c4)CC3)n2)cc1 | 14µM | · | 28µM | ·
Clc1cc(NCc2ccccc2Cl)n2nccc2n1 | ? | ? | 20µM | –
Cc1ncccc1C(=O)N1CCCN(Cc2ccncc2)C(c2ccccc2)CC(=O)NCC1 (centres undefined) | – | – | – | –
Fc1ccccc1CN1CCOC[C@H]1c1ncc(-c2cccc(Cl)c2)[nH]1 | 79.4µM | – | 79.4µM | –
COc1ccc(CN2C[C@@H](F)[C@@H](OCc3nc4ccccc4[nH]3)C2)cc1 | ? | – | – | –
COc1cccc(-c2ccc(C(=O)NCCN[S+](=O)([O-])c3cccc(C(F)(F)F)c3)cc2)c1 | 31.6µM | · | ? | ·
O=C1CC2(CCN(Cc3ccc(C(F)(F)F)cc3)CC2)Oc2ccccc21 | 25.1µM | ? | ? | –
O=C(Cc1ccc(N(Cc2cccc(F)c2)C(=O)c2ccco2)cc1)NCc1ccco1 | 89.1µM | – | ? | –
O=C(NCCc1ccccc1F)C1CCN(c2nccc(Nc3ccccc3F)n2)CC1 | 32µM | · | ? | ·
O=C(CN1CCOc2c(O)cc(-c3csc4ccccc34)cc2C1)N1CCOCC1 | ? | – | ? | –
Cc1ccccc1CNC(=O)CCC[C@H]1NC[C@@H]2C[C@H]1CN(Cc1ccccc1)C2 | ? | – | ? | –
Cc1nc2ccc(C(=O)Nc3ccc4c(c3)C(=O)N3CCC[C@H]3C(=O)N4)cc2s1 | – | – | – | –
Cc1ccc(C)c(C(=O)Nc2ccc3c(N4CCCC4)ncnc3c2)c1 | ? | – | ? | –
O=C(NC1CCCCC1)c1nc2sccn2c1-c1ccccc1 | 63.1µM | · | ? | ·
O=C(Nc1ccc2c(c1)CN(Cc1ccc(Cl)cc1)C(=O)CO2)c1ccc(F)cc1F | 79µM | – | ? | –
COc1ccc(CN2CCC3(CC2)C(=O)NCN3Cc2ccc(Cl)cc2)cc1 | 40µM | – | ? | –
COc1ccc(C(=O)NCCNC(=O)c2ccc(-c3cccc(OC)c3)cc2)cc1 | – | · | – | ·
Cc1ccc(C)c(-c2cc3c(=O)n(CCNC(=O)c4ccc(C#N)cc4)ccn3n2)c1 | 12.6µM | – | ? | –
COc1ccc(C(=O)NC[C@@H]2CC[C@H]3C[C@@H]2C3(C)C)cc1 | 100µM | ? | ? | –
OC1(CN2CCN(C/C=C/c3ccccc3)CC2)CNCCOC1 (centres undefined) | – | – | ? | –
SMILES | HEK293 tox | NPR1 antag | NIH3T3 tox | FLuc inh
COc1ccc(CN2C[C@@H]3C[C@H]2C(=O)N(Cc2ccccn2)c2ccccc2O3)cc1 | ? | – | ? | –
O=C(NCc1ccccc1)c1cnc2n1CCN(CCCc1ccccc1)CC2 | ? | – | 25.1µM | –
COc1cccc(CCC(=O)N2CCCC(CN3CCC(C)CC3)CC2)c1 (centres undefined) | ? | – | – | –
O=C(Nc1ccc2c(c1)OCCO2)N1CCCCCC1c1nc(-c2cccnc2)no1 (centres undefined) | – | · | ? | ·
O=C(NC1CCCCCC1)C1CCc2nnc(-c3ccc(F)cc3)n21 (centres undefined) | – | · | – | ·
CC1(C(=O)NCCCn2ccnc2)CCc2cnc(NCc3ccccc3)nc21 (centres undefined) | – | – | 32µM | –
COc1ccccc1CNC[C@@H]1C=C(C)[C@H](Cc2nc3c(C)cccc3[nH]2)C[C@H]1C(C)C | ? | ? | 25.1µM | –
CCCN1CCN(C(=O)c2ccc(-c3ccc(N4CCCCC4)nc3)cc2)CC1 | ? | – | ? | ?
COc1cccc(-c2ccc(CN3CCCC(NC(=O)c4ccc(C)cc4)C3)cc2)c1 (centres undefined) | 22µM | · | ? | ·
